Source: PubChem (National Center for Advancing Translational Sciences (NCATS))
D1 agonist = agonists of human D1 dopamine receptor; P21728; HEK293 T-REx D1 cells, calcium flux, agonist mode; activation, % at 2 µM; actives 1% (n = 360,000); note: 0% is about no effect
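Inducible HEK293 T-REx D1 cells, force-coupled to calcium signalling, were plated at 4000 cells/well with tetracycline and held overnight at 30 C. After no-wash calcium dye loading, compound-evoked calcium rise over 180 s flagged agonists.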
D1 PAM = enhances dopamine response at the human D1 receptor. P21728. HEK293 TREx D1 cells, calcium flux, dopamine EC20 potentiation. potentiation, % at 10 µM. actives 0.036% (n = 360,000). AID 504651; in the data active = potentiation above about 30%; note: 0% is about no effect
D1 antagonist = antagonists of human D1 dopamine receptor. HEK293 TREx D1 cells, calcium flux, dopamine EC80; stronger effect = lower value. activity change, negative = inhibition, % at 10 µM. actives 3.2% (n = 360,000). AID 504652; in the data active = activity change below about -30%; note: % is set by controls: 0 for no effect and ±100 for the full control effect
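Kinetic fluorescence of a calcium dye serves as the read-out. D1-expressing Hek293 Trex cells, induced overnight at 30 C, are exposed to compound for 180 s before an EC80 dopamine addition, then read 180 s further.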
TRHR PAM = allosterically enhances the human TRH receptor; enhancement, % at 2 µM; P34981; TRHR cells, fluo-8 calcium fluorescence, EC20 TRH enhancement; actives 0.66% (n = 360,000); in the data active = enhancement above about 30%; note: 0% is about no effect
Target sequence (P34981 whole entry, looked up): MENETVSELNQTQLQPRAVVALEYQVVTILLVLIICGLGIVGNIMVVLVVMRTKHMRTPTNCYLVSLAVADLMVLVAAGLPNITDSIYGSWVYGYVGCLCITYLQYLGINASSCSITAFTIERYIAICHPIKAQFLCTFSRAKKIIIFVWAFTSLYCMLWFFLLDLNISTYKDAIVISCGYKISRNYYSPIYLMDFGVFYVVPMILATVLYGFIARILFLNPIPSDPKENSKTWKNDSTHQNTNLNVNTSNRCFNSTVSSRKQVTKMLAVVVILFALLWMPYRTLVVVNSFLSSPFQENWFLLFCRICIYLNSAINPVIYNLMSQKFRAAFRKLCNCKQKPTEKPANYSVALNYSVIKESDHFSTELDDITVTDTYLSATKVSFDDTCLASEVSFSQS
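Enhancer read-out: after compound pinning and an initial kinetic agonist-mode read, an EC20 of TRH (10 nM final) was injected and fluo-8 calcium signal (Ex 480/Em 530) followed at 1 s/cycle for 100 cycles in TRHR-expressing cells.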
TRHR ag = activates the human TRH receptor; activation, % at 2 µM; AID 493084; TRHR cells, calcium flux fluo-8, FDSS agonist mode; actives 0.18% (n = 360,000); P34981; note: 0% is about no effect
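TRHR-expressing cells loaded with fluo-8 calcium dye; 23 nL library compound pin-transferred, kinetic FDSS fluorescence (Ex 480/Em 530) recorded about 180 s for agonist-induced calcium release, before a 10 nM TRH EC20 addition for potentiator mode.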
An asterisk follows results filed as active; ! = not active in a repeat. The list is not random: actives were taken first. Their share in the collection is about 4.7%. Cut-off read from the data, not from the text of the source, unless noted: active = activation above about 30%; inactive = the rest.

Results for CCOc1ccc(N2C(=O)/C(=C/c3ccc(C)o3)C(=O)NC2=S)cc1 ?
D1 agonist: 3.6; D1 PAM: -5.0; D1 antagonist: 3.7; TRHR PAM: -6.0; TRHR ag: 0.0

Results for N#Cc1ccc(NC(=O)CN2C(=O)NC3(CCCCCCC3)C2=O)cc1Cl ?
D1 agonist: 1.8; D1 PAM: 1.9; D1 antagonist: -56.8*; TRHR PAM: -0.3; TRHR ag: 0.3

How did Cc1cccc(-n2c(O)c(/C=N/Nc3nc4c(c(=O)n(C)c(=O)n4C)n3C)c(=O)[nH]c2=S)c1 do in these assays?
D1 agonist: 4.7; D1 PAM: -4.0; D1 antagonist: -5.4; TRHR PAM: 4.2; TRHR ag: 1.1

What do the screens show for `COc1ccc(Cl)cc1N=Cc1c(O)n(C)c(=O)n(C)c1=O`?
D1 agonist: 1.3; D1 PAM: -8.3; D1 antagonist: 3.0; TRHR PAM: 15.1; TRHR ag: 0.5

Results for CC(C)CNc1c2c(nc3ccccc13)CCC2 ?
D1 agonist: 9.0; D1 PAM: -4.2; D1 antagonist: -11.8; TRHR PAM: 6.0; TRHR ag: 0.7

What do the screens show for `Cc1ccccc1-n1c(O)c(/C=N/Nc2nc3c(c(=O)n(C)c(=O)n3C)n2C)c(=O)[nH]c1=S`?
D1 agonist: 2.2; D1 PAM: -3.4; D1 antagonist: -59.5*; TRHR PAM: -1.4; TRHR ag: 1.0

How did CCNC(=O)NC(=O)C(C)OC(=O)c1c(C)nn(Cc2ccccc2Cl)c1Cl (configuration not stated) do in these assays?
D1 agonist: 5.4; D1 PAM: -3.5; D1 antagonist: -35.3*; TRHR PAM: -3.3; TRHR ag: -0.1

Results for COc1ccc2c(c1)CC1(CN2C)C(=O)NC(=O)N(c2ccc(F)cc2)C1=O (configuration not stated) ?
D1 agonist: 0.7; D1 PAM: 0.8; D1 antagonist: -82.2*; TRHR PAM: 1.5; TRHR ag: -0.2

How did Cc1ccc(C(C)C)c(OCC(=O)N2CCN(CCc3ccncc3)CC2)c1 do in these assays?
D1 agonist: -2.1; D1 PAM: -0.6; D1 antagonist: -13.1; TRHR PAM: 0.0; TRHR ag: -0.4

Results for CCOc1cc2c(cc1OCC)-n1cccc1C(c1ccc(OC)c(O)c1)NC2 (configuration not stated) ?
D1 agonist: 96.2*; D1 PAM: -1.6; D1 antagonist: -23.2; TRHR PAM: 3.0; TRHR ag: -0.5

What do the screens show for `Cc1cccc(-n2c(CC3C(=O)Nc4ccc(C)cc43)nc3ccccc3c2=O)c1` (configuration not stated)?
D1 agonist: 0.8; D1 PAM: -1.4; D1 antagonist: 7.6; TRHR PAM: 0.6; TRHR ag: -0.2

Results for COc1cc(C(c2c(O)c3ccccc3oc2=O)c2c(C)n(C)n(-c3ccccc3)c2=O)ccc1OCC(=O)O (configuration not stated) ?
D1 agonist: 0.2; D1 PAM: -0.3; D1 antagonist: -17.1; TRHR PAM: -0.4; TRHR ag: 0.2

How did O=CC(Cl)P(=O)(N1CCOCC1)N1CCOCC1 (configuration not stated) do in these assays?
D1 agonist: 0.7; D1 PAM: -5.7; D1 antagonist: -36.1*; TRHR PAM: -0.5; TRHR ag: 0.1

Results for Cc1c(CCN)ccc2c1[nH]c1ccccc12 ?
D1 agonist: 24.9; D1 PAM: -7.1; D1 antagonist: -37.9*; TRHR PAM: 4.1; TRHR ag: 5.2

How did CCN(CC)P(=O)(c1nccn1C)N(CC)CC do in these assays?
D1 agonist: 3.2; D1 PAM: -7.7; D1 antagonist: -37.1*; TRHR PAM: -3.4; TRHR ag: -0.1

Results for Cc1cc(O)c2c3c(c(=O)oc2c1)CCC(C)C3 (configuration not stated) ?
D1 agonist: 36.6*; D1 PAM: -4.8; D1 antagonist: -35.3*; TRHR PAM: -11.6; TRHR ag: 0.3

Results for CCOc1ccc(-n2c(O)c(C=Nc3ccc(N(CC)CC)cc3)c(=O)[nH]c2=O)cc1 ?
D1 agonist: 17.1; D1 PAM: -3.6; D1 antagonist: 0.8; TRHR PAM: 1.7; TRHR ag: 22.2
